In the library only some 18% were active in any assay of this set; here they are far more common.
VDR inh: inhibitors of human vitamin D receptor; 400,000 compounds, 0.93% hits; VDR-SRC2-3 peptide fluorescence polarization, 2 h; Potency, µM, hits mostly inhibitors; P11473
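Inhibition of the VDR/SRC2-3 peptide interaction is quantified by fluorescence polarization. Compounds (23 nl, pintool) incubate with the reagents for 2 hours at ambient room temperature.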
DT40 TDP1 no CPT: qHTS for Inhibitors of human tyrosyl-DNA phosphodiesterase 1 (TDP1): qHTS in cells in absence of CPT; DT40 Tdp1-/- hTDP1 cells, no CPT, ATP luminescence, 48 h; Potency, µM (series often up to 46.2 µM), usual class: inhibitors; 420,000 compounds, 15% hits; further: nearly all actives have a fitted effect of over 55% in size
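Stably hTDP1-transfected Tdp1-null chicken DT40 cells were treated with library compounds minus camptothecin and grown for at least 48 hr at 37 °C, after which cellular ATP was quantified by luminescence.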
GCN5L2 inh: blocks human GCN5L2 histone acetyltransferase. GCN5L2 HAT assay, ThioGlo1 CoA-SH fluorescence. AID 504327. Potency, µM (series often up to 58.9 µM), usual class: inhibitors. Q92830. 390,000 compounds, 0.21% hits
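ThioGlo1-coupled HAT assay: 20nM GCN5L2, 70uM acetyl-CoA, 75uM H3(1-25) peptide, pH 7.5. Fluorescence read at 340/540nm at start and after 20 min at room temperature.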
PLK1 PBD block: PLK1 (human) polo-box domain binding inhibition; AID 720504; Potency, µM, most hits filed as inhibitors; Plk1 PBD binding of FITC phosphopeptide, fluorescence polarization; P53350; 360,000 compounds, 2.8% hits; further: series mostly up to about 57 µM; nearly all actives have a fitted effect of over 65% in size
TDP1 cell CPT: DT40-hTDP1 cell growth loss with CPT; chicken DT40 Tdp1-/-;hTDP1 cells + 20 nM CPT, ATP luminescence, 48 h; Potency, µM (series often up to 46.2 µM), actives largely listed as inhibitors; 420,000 compounds, 12% hits; further: nearly all actives have a fitted effect of over 55% in size
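Chicken DT40 Tdp1-/- cells complemented with human TDP1, 400 cells/well, exposed to compounds plus 20 nM camptothecin for at least 48 h at 37 C; viability read as ATP content by CellTiter-Glo luminescence.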
TDP1 block: inhibitors of human tyrosyl-DNA phosphodiesterase TDP1 | 350,000 compounds, 0.28% hits | recombinant TDP1, AlphaScreen DNA substrate cleavage | Q9NUW8 | Potency, µM (top dose mostly 130 µM), hits mostly inhibitors | AID 485290; further: nearly all actives have a fitted effect of over 40% in size
Target sequence (Q9NUW8 whole entry, looked up): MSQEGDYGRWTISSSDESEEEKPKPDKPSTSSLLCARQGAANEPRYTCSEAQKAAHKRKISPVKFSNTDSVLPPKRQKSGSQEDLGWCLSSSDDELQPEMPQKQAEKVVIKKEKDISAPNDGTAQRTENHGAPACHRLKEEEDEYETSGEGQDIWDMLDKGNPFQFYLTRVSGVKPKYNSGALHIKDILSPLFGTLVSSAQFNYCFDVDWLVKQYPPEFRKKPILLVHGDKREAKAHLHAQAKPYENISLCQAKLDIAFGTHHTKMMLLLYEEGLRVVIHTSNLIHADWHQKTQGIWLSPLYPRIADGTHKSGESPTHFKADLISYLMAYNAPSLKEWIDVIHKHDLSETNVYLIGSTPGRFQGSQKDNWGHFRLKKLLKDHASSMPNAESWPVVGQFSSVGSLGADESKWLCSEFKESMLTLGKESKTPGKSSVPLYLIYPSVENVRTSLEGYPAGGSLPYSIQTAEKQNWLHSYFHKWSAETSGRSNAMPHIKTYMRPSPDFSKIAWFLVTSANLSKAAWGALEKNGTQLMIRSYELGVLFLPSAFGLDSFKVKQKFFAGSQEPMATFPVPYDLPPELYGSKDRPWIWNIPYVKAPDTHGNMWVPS
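AlphaScreen read-out: signal falls as enzyme removes the 3' tyrosine-FITC from a 5'-biotinylated DNA oligo (15 nM, 5 min, RT). Enzyme was E. coli-made recombinant Tdp1 at 1 nM, exposed to compound for 15 min beforehand; beads 10 ug/ml, 10 min.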
Hits are given with their value; - = inactive; ? = inconclusive; . = no result given; [ ] = another dose, or the depositor's remark. The call rests on the fitted dose curve; in most records, active means well fitted curve in the direction sought with a large enough effect; inconclusive means small, poorly fitted or top-dose-only effect, or another doubt; inactive means no such curve, though single readings can be large; an effect the other way counts as inactive or inconclusive.

SMILES	VDR inh	DT40 TDP1 no CPT	GCN5L2 inh	PLK1 PBD block	TDP1 cell CPT	TDP1 block
Cc1cc(OCC(=O)Nc2c(C(=O)c3ccccc3)oc3ccccc23)cc(C)c1Cl	-	-	-	.	-	-
COc1ccc(Cn2cc(Cn3c4ccccc4c(=O)n3C(C)C)nn2)cc1	.	-	.	-	-	.
S=C(CSc1ccccc1)Nc1cccc2ccccc12	.	?	.	11µM	?	.
Cc1sc2ncnc(N3CCN(Cc4ccccc4)CC3)c2c1-c1ccccc1	-	?	-	-	?	-
CCOc1ccc(C2c3c(oc4cc(C)c(C)cc4c3=O)C(=O)N2c2ccccn2)cc1 (configuration not stated)	-	-	-	.	-	-
c1ccc(Oc2nc(-c3ccccn3)nc3ccccc23)cc1	-	2.1µM	-	-	2.6µM	-
COc1ccccc1NC(=O)CCn1c(=O)c2cccn2c2ccccc21	-	23.1µM	-	-	?	-
Cc1ccc(C)c(N2C(=O)N(Cc3cc(=O)n4ccccc4n3)c3ccccc3S2(=O)=O)c1	-	?	-	.	?	-
CC(C)c1ccc(CN(Cc2ccco2)c2cnc(S(C)(=O)=O)nc2C(=O)Nc2ccc(F)cc2)cc1	-	20.6µM	-	.	?	-
Nc1c(C(=O)OCC(=O)NCc2ccccc2)[nH]c(=O)[nH]c1=O	-	-	-	-	-	-
CCC(=O)Nc1c(C)ccc2nsnc12	-	-	-	-	-	-
CNC[C@H]1OCCCC[C@H](C)Oc2ccc(NC(=O)CCCN(C)C)cc2C(=O)N([C@H](C)CO)C[C@@H]1C	.	-	.	-	-	.
COc1cnc(-c2cccc(C(F)(F)F)c2)c(NC(=O)c2cc3ccccc3s2)n1	.	10µM	.	-	18µM	.
CC[N+](CC)(CC)CC(=O)Nc1ccc(SC(F)F)cc1	-	-	-	-	?	-
COc1cccc(CNC(=O)CSc2ncc3c(n2)-c2cc(Cl)ccc2N(C)S3(=O)=O)c1	-	?	-	.	21µM	-
COc1ccccc1C(CC(=O)Nc1nccs1)c1ccco1 (configuration not stated)	-	14.6µM	-	-	?	-
CC(C)CN(C(=O)COC(=O)CNC(=O)c1ccc(Cl)cc1)C1CCS(=O)(=O)C1 (configuration not stated)	-	-	-	-	-	-
Cc1ccc(Cn2c(=O)n(CC3CCC(C(=O)N4CCOCC4)CC3)c(=O)c3sccc32)cc1 (configuration not stated)	-	16.4µM	-	.	20.6µM	-
CC1(C)C(=O)Nc2ccccc2N1C(=O)COC(=O)CNS(=O)(=O)c1ccc(Br)cc1Cl	-	-	.	-	-	.
CCC(C)[C@H]1CNC(=S)N1CCC12CC3CC(CC(C3)C1)C2 (some centres not stated)	-	15µM	-	-	16µM	-
CCCCCC1=C(C(=O)OC)C(C(=O)OCC)N(S(=O)(=O)C(F)(F)F)c2ccccc21 (configuration not stated)	-	21µM	-	-	?	-
COc1cc(C(CC(=O)N2CCCC2)c2c(OC)cc(OC)c3ccc(=O)oc23)cc(OC)c1OC (configuration not stated)	-	-	-	-	-	.
Cc1noc(C)c1S(=O)(=O)Nc1ccc(C(=O)N2CCC(C)CC2)cc1	.	.	-	.	.	-
Cc1ccc(NC(=O)c2cccc(S(=O)(=O)N3CCN(c4ccccc4)CC3)c2)nc1	-	21µM	-	-	21µM	-[0.505 µM]
CCS(=O)(=O)N1Cc2cc(C(=O)NCCOC)nc(-c3cccc(-c4ccncc4)c3)c2[C@H]1CCO	.	-	.	-	-	.
SMILES	VDR inh	DT40 TDP1 no CPT	GCN5L2 inh	PLK1 PBD block	TDP1 cell CPT	TDP1 block
CCC1CCCCN1C(=O)CSc1nnc(-c2ccc(OC)c(OC)c2)o1 (configuration not stated)	-	?	-	.	?	-[12.3 µM]
CCCC[C@@H]1C[C@H]1C(NC(=O)c1ccco1)c1ccc(Cl)cc1 (some centres not stated)	.	.	.	.	.	-
CCCCN(C)c1c(C)nc2ccc(C(=O)Nc3cc(-c4ccccc4)ccc3OC)cn12	.	16µM	.	-	13µM	.
COc1cc(CNC2CCCCCCC2)c(Br)cc1OCCO	-	-	-	-	-	-
COc1ccc(NC(=O)c2ccc(NCCN3C(=O)CCC3=O)c([N+](=O)[O-])c2)cc1	-	-	-	-	-	-
CC[C@@]12C(=O)N(c3ccc(OC)cc3)C(=O)N1[C@H](c1cccc(C)c1)[C@@H]1C(=O)N(Cc3ccccc3)C(=O)[C@@H]12	-	-	-	-	-	.
COc1ccc(NC(=O)C(=O)NCCc2sc(-c3ccc(Cl)cc3)nc2C)cc1	-	-	-	.	-	-
O=C1CCC(OCc2ccccc2)CCN1[C@H](CSc1ccccc1)Cc1ccccc1 (some centres not stated)	.	16µM	.	-	?	.
COc1ccc(CCC(=O)O)c(O)c1	-	-	?	-	-	.
CSc1nc(N)nc2c1ncn2C1OC(CO)CC1O (configuration not stated)	-	?	.	-	?	.
CC(C)CN1CCC(=O)N(CCSc2ccc(Br)cc2)CC1	-	?	-	-	21µM	-
COc1ccccc1S(=O)(=O)Cc1ccc(C(=O)NCc2ccc(Cl)cc2)o1	-	18µM	-	.	?	-
CCOC(=O)c1cc(S(=O)(=O)Nc2cc(C)c(Cl)cc2OC)[nH]n1	-	-	-	.	-	-
O=C(NCc1ccccc1)c1cc(C2COCCN2C(=O)CCc2ccccc2)on1 (configuration not stated)	.	-	.	-	-	.
Cc1ccc(S(=O)(=O)N2CCOC2CNC(=O)C(=O)NCc2ccccn2)cc1 (configuration not stated)	-	-	-	-	-	-
CC(C)=CCN1CCN(Cc2cnc(-c3ccccc3)s2)CC1CCO (configuration not stated)	-	?	-	-	26µM	.
Nc1nc(NC2CC2)c2ncn([C@@H]3C=C[C@@H](CO)C3)c2n1	.	15µM	.	.	11.9µM	.
COc1cc(OC)c(NC(=O)CSc2nc3ccncc3[nH]2)cc1Cl	-	5.17µM	-	.	6.51µM	?
O=c1c2c3c(sc2n(Cc2cc(=O)n4ccccc4n2)c(=O)n1-c1ccc(Cl)cc1)CCC3	-	-	-	.	-	-
Cc1ccc(-n2nnnc2-c2cccc(C)c2)cc1	-	-	-	-	-	-

Bioassay records (PubChem)
